Screen size: about 69,000 compounds; about 8,600 (12%) showed an effect of 50% or more. The list comes from a sample in which strong results are over-represented; it also holds similar structures and randomly drawn compounds.
The compounds below were run on Plasmodium berghei (assay: Screen against P. berghei liver stage (PbLuc), transformed with Luciferase, at 10uM). Details: tested at 10 uM.
Type: functional, HepG2

Compared with `COc1ccc(C(=O)C2CCCN(c3cc(C#N)ccn3)C2)cc1OC` (centres undefined), `COc1ccc(C(=O)C2CCCN(c3cc(C#N)ccn3)C2)cc1F` (centres undefined) is higher in INHIBITION: 42.1% for the first, 63% for the second.

Compared with `CNC(=O)c1ccnc(N2CCCC(COc3cccc(C)c3)C2)c1` (centres undefined), `COc1cccc(C(=O)C2CCCN(c3cc(C#N)ccn3)C2)c1` (centres undefined) is higher in INHIBITION: 47.2% for the first, 59.4% for the second.

First: COc1ccccc1C(=O)C1CCCN(c2cc(C#N)ccn2)C1 (centres undefined)
Second: COc1ccc(C(=O)N2CCCC(C)C2)cc1F (centres undefined)
The INHIBITION of the first is lower: 18.5% for the first, 28.5% for the second.

Going from `Cn1[nH]c(C2CCCN(C(=O)CO)C2)cc1=O` (centres undefined) to `Cc1cc(C)n(C2CCCN(C(=O)CCCc3ccccn3)C2)n1` (centres undefined), the INHIBITION falls from 29% to 16.9%.

Compared with `COCCN(C)CC(=O)N1CCCC2(CCC(=O)N(CC3CC3)C2)C1` (centres undefined), `COCCc1noc(CN2CCCCC2Cn2cncn2)n1` (centres undefined) is lower in INHIBITION: 29.4% for the first, 10.675% for the second.

Compared with `CC(C)(C)S(=O)(=O)c1ccc(N2CCC(n3ccnc3)CC2)cn1`, `Nc1cc(C(=O)N2C[C@@H]3CC[C@H]2CN(Cc2cccnc2)C3)ccn1` is lower in INHIBITION: 34.5% for the first, 4.64% for the second.

Going from `O=C1CN(c2ccc(CNC(=O)NCC3CCOC3)cc2)CCN1` (centres undefined) to `CC(Cn1ccnc1)NC(=O)NCc1ccc2c(c1)OCCO2` (centres undefined), the INHIBITION falls from 0.411% to -9.76%.

Compared with `NC(=O)c1nnn(-c2ccc(Cl)cc2)n1`, `Cc1nnc2n1CCN(C(=O)c1ccn(-c3cccc(F)c3)n1)C2` is higher in INHIBITION: -27.1% for the first, -1.15% for the second.

First: O[C@@H]1CN(c2nc3ccccc3o2)CC[C@H]1c1ccc2c(c1)OCO2
Second: O[C@@H]1CN(c2nc3ccccc3s2)CC[C@H]1c1ccc2c(c1)OCO2
The INHIBITION of the first is lower: 39.3% for the first, 68.1% for the second.

First: CCCc1nc(N2CC[C@@H](c3ccc4c(c3)OCO4)[C@H](O)C2)no1
Second: O[C@@H]1CN(c2cnc3ccccc3n2)CC[C@H]1c1ccc2c(c1)OCO2
The INHIBITION of the first is lower: 19.4% for the first, 60.1% for the second.

First: CCc1cc(C(=O)N2CC[C@@H](c3ccc4c(c3)OCO4)[C@H](O)C2)[nH]n1
Second: CC(C)c1cc(C(=O)N2CC[C@@H](c3ccc4c(c3)OCO4)[C@H](O)C2)[nH]n1
The INHIBITION of the first is lower: -5.22% for the first, 15.6% for the second.

Compared with `CC(C(=O)NCC(C)(C)c1ccc2c(c1)OCO2)n1ccnc1` (centres undefined), `CC(C)Oc1ncccc1CNC(=O)c1ccccn1` is lower in INHIBITION: 29.8% for the first, -48.4% for the second.

First: CCc1ccc(C(=O)N2CCC(c3nncn3CC)CC2)s1
Second: Cc1cccc(CN2CC3(CCN(C(N)=O)CC3)OCC2=O)n1
The INHIBITION of the first is higher: 9.14% for the first, 7.53% for the second.

First: Cc1nnc([C@@]23CCO[C@@H]2CCN(Cc2scnc2C)C3)o1
Second: CN(C)c1cc(NCc2cnc3n2CCN(CC2CC2)CC3)ncn1
The INHIBITION of the first is lower: 10.4% for the first, 17.2% for the second.

Compared with `COc1coc(C(=O)Nc2nc(C)cs2)cc1=O`, `COc1ccnc(NC(=O)c2cscc2C)c1` is lower in INHIBITION: 5.03% for the first, -28.3% for the second.

First: COCCN1CCc2ncc(CNc3cc(N(C)C)ncn3)n2CC1
Second: CN1CCc2ncc(CNc3cc(N(C)C)ncn3)n2CC1
The INHIBITION of the first is higher: 54.1% for the first, 21.6% for the second.

First: Cc1nn(C)c(C)c1C1CCCN1C(=O)CCNS(C)(=O)=O (centres undefined)
Second: Cc1nn(C)c(C)c1C1CCCN1CC(=O)N(C)c1nccs1 (centres undefined)
The INHIBITION of the first is lower: -37.7% for the first, 5.91% for the second.

First: Cc1ccsc1-c1nccn1CCN1CCCOC1=O
Second: CN(C)C(=O)[C@@H]1C[C@@H]2[C@@H](CCN2Cc2nccs2)O1
The INHIBITION of the first is lower: 20.8% for the first, 44.5% for the second.

First: Cc1cc(CCC(=O)Nc2nncs2)nc(C2CCCN2)n1 (centres undefined)
Second: Cc1cccnc1CC(C)Nc1nc(N)nc2c1CCNC2 (centres undefined)
The INHIBITION of the first is lower: 5.11% for the first, 65.7% for the second.

Going from `CN(C)c1ncccc1C(=O)N1CCCC1Cn1cccn1` (centres undefined) to `CC1CCCCN1CCNC(=O)c1ccn(-c2ccccc2)n1` (centres undefined), the INHIBITION rises from -21.5% to 7.12%.

First: N#Cc1c(Cl)nsc1NCCCN1C(=O)COc2ccccc21
Second: N#Cc1cnc(NCCCN2C(=O)COc3ccccc32)c(Cl)c1
The INHIBITION of the first is higher: 62.4% for the first, -66.9% for the second.

Going from `N#Cc1ccc(NCCCN2C(=O)COc3ccccc32)nc1` to `CC1Cc2ccccc2N1C(=O)Cn1nc(-c2cccs2)ccc1=O` (centres undefined), the INHIBITION rises from 15.3% to 44.3%.

First: COc1ccc(Cl)cc1CCNC(=O)NCc1cnn(C)c1C
Second: CCCC(=O)NCCc1nc(N(C)C)ncc1-c1ccncc1
The INHIBITION of the first is lower: -9.35% for the first, 1.2% for the second.

Compared with `Cc1cscc1C(=O)Nc1cc(CSCCO)ccn1`, `O=C(Nc1cc(CSCCO)ccn1)c1ccc(Cl)o1` is lower in INHIBITION: 52.2% for the first, 38.3% for the second.

Compared with `CCC(NS(=O)(=O)N1CCOCC1)c1ccccc1OC` (centres undefined), `COc1ccccc1CCNS(=O)(=O)N1CCOCC1` is higher in INHIBITION: 4.41% for the first, 8.38% for the second.

Going from `COc1ccccc1OCCNS(=O)(=O)N1CCOCC1` to `O=S(=O)(NCCc1ccccc1F)N1CCOCC1`, the INHIBITION falls from 58.4% to 53.8%.

Compared with `O=S(=O)(NCCc1ccccc1C(F)(F)F)N1CCOCC1`, `O=S(=O)(NCCc1cn2ccccc2n1)N1CCOCC1` is lower in INHIBITION: 24.3% for the first, 1.74% for the second.

Compared with `CCNc1nc(-c2cccnc2)c(-c2ccnc(N3CCOCC3)n2)s1`, `Nc1nc2c(c(NCC(c3cccnc3)N3CCOCC3)n1)CCNC2` (centres undefined) is lower in INHIBITION: 39.7% for the first, 23.1% for the second.

First: CS(=O)(=O)N[C@@H]1CN(Cc2ccc3ncccc3c2)C[C@H]1O
Second: Cc1ccc(S(=O)(=O)n2ccc(C(=O)NCC(F)(F)F)c2)cc1
The INHIBITION of the first is lower: 23.9% for the first, 53.8% for the second.

Compared with `N#Cc1c(N)nc2c(c1-c1cnc(N3CCCC3)nc1)COCC2`, `Cc1cccc(C)c1OCC(C)Nc1nc(N)nc2c1CCNC2` (centres undefined) is higher in INHIBITION: -10.7% for the first, 42.6% for the second.

Going from `CCNC(=O)CNC(=O)c1ccn(S(=O)(=O)c2ccc(C)cc2)c1` to `CCOCCNC(=O)c1ccn(S(=O)(=O)c2ccc(C)cc2)c1`, the INHIBITION rises from 2.69% to 13.5%.

Compared with `Cc1cc(C(=O)NCCN2CCC(C)CC2)nn1C(C)(C)C`, `Cc1cc(C(=O)NCCN2CCCC(C)C2)nn1C(C)(C)C` (centres undefined) is lower in INHIBITION: 36.8% for the first, -5.26% for the second.

Compared with `Cc1cc(C(=O)NCCN2CCCCC2C)nn1C(C)(C)C` (centres undefined), `Cc1cc(C(=O)NCCN2CCCCC2)nn1C(C)(C)C` is lower in INHIBITION: 52.7% for the first, -22.3% for the second.

First: Cc1cc(C(=O)NCCN2CCCCCC2)nn1C(C)(C)C
Second: COCC1CN(Cc2ccc(C)o2)Cc2cn(C)nc21 (centres undefined)
The INHIBITION of the first is higher: 76.6% for the first, 29.7% for the second.

In the case of `CNC(=O)[C@@H]1CC[C@@H]2[C@@H](CCN2Cc2ccccc2F)O1`, the INHIBITION is reported as 0.804%.
